# L major viab = inhibitors of Leishmania major promastigote growth; 9% of 200,000 active; Leishmania major promastigotes, resazurin fluorescence viability; inhibition, % at 10 µM; in the data active = inhibition above about 50%;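 also: promastigotes grown with compound for 44 hours at 28 °C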
# WT yeast gro inh = growth inhibition of WT yeast, mitochondrial fusion screen | mitochondrial fusion phenotypic screen, WT strain | inhibition, % at 10 µM | 2.1% of 190,000 active | AID 1362; in the data active = inhibition above about 58%; tested in S. cerevisiae
# RAM network inh = blocks the yeast RAM network. S. cerevisiae dse1pr::URA3 reporter, 5-FOA growth OD615, 2 d; analog-sensitive cbk1-as2 kinase mutant strain. 1.8% of 190,000 active. inhibition, % at 50 µM;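 active = inhibition above a set limit, 3 SD over mean compound inhibition, cut at about 8.4% in these data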;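 also: 0% = DMSO-only wells with no growth and 100% = 10 µM 1-NA-PP1 full growth; inhibition rescues growth on 5-FOA so higher OD means more RAM inhibition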
# CHOP inhibitor = inhibitors of CHOP induction in ER stress response; 3.8% of 220,000 active; CHO-K1 CHOP-promoter luciferase, tunicamycin-induced, 15-18 h; inhibition, % at 10 µM;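 active = compounds that reduced the stress-induced luciferase reporter signal by more than about 70% of percent inhibition, limit read from the data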;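 also: 0% = tunicamycin plus vehicle and 100% = wells without tunicamycin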
# Starred values were filed as active, the others as inactive; nt = no result shown. Rows were chosen to be rich in hits. Some 13% of all compounds tested hit in one or more screens of this group.
SMILES,L major viab,WT yeast gro inh,RAM network inh,CHOP inhibitor
O=C(O)CC/C(=C\c1ccc(N2CCCC2)c([N+](=O)[O-])c1)c1nc2ccccc2s1,-4.3,-11.9,5.0,95.4*
C=CCN(CC=C)c1nc2ccccc2nc1C(C#N)C(=O)OCCOC (configuration not stated),8.7,59.4*,0.1,39.1
CS(=O)(=O)N(CC(=O)Nc1ccc(S(=O)(=O)N2CCCC2)cc1)c1cccc(F)c1,nt,nt,nt,17.1
O=C(c1ccccc1)c1ccc(N2CCNCC2)cc1,75.1*,-1.7,1.1,5.7
CCN(CC)CCN1C(=O)c2ccccc2NC1c1ccc(Br)cc1 (configuration not stated),97.3*,-24.7,0.2,9.7
Cc1nonc1C1CCCN1Cc1cn[nH]c1-c1ccc(-c2ccccc2)cc1 (configuration not stated),38.9,58.5*,0.5,2.8
Cc1cc(C)c2c(c1)NC(=O)C2(O)CC(=O)c1cccs1 (configuration not stated),-5.6,3.2,1.6,68.3
CCOc1ccc(CNC(=O)c2ccc(Sc3ccc(C)cc3)c(NC(C)=O)c2)cc1,93.5*,21.9,5.7,44.3
Clc1cccc(-c2nc3nc4ccccc4nc3n2Cc2ccccc2)c1,52.1*,-9.1,3.0,9.4
COc1ccc2nc(NC(=O)c3cccs3)sc2c1,nt,nt,nt,21.0
Cc1cc2nc(CS(=O)(=O)c3ccccc3)cc(=O)n2[nH]1,-0.7,-5.5,2.3,14.1
S=C(NCCc1ccccc1)Nc1ccc(Cl)cc1,18.9,29.9,0.0,-10.3
CC1CCC2C(C1)c1sc(=O)[nH]c1SC2(C)C (configuration not stated),9.9,31.7,-1.2,82.6*
CC(C)(C)C(=O)Nc1cccc(OC(F)(F)C(F)Cl)c1 (configuration not stated),17.0,10.8,1.9,36.5
O=C(NCCCO)/C(=C/c1ccc(-c2cccc([N+](=O)[O-])c2)o1)NC(=O)c1ccccc1,2.1,-11.3,8.5*,-3.4
Cc1ccc(C(=O)Oc2cccc(-n3cnnn3)c2)cc1,1.1,18.9,3.1,23.9
O=C(CNCCC1=CCCCC1)Nc1ccccc1N1CCCCC1,97.4*,33.5,0.9,91.8*
COc1cccc(CNCCO)c1OCc1ccc(Cl)cc1,5.8,10.5,1.0,6.6
COCc1nnc(NC(=O)c2cc(OC)c(OC)cc2[N+](=O)[O-])s1,-6.2,0.5,1.3,13.7
COCCn1c(SCc2cc(=O)n3cc(C)ccc3n2)nc2ccccc2c1=O,-1.4,-6.9,2.5,12.0
CCC(=O)N1CCc2cc(Br)cc(S(=O)(=O)N(C)c3ccc(OC)cc3OC)c21,33.9,19.6,2.7,5.7
O=C(CSCC(=O)N1CCCCC1)Nc1nc(-c2ccccc2)c(-c2ccccc2)s1,7.1,60.3*,4.3,19.4
CC(Oc1ccccc1)C(=O)Nc1nnc(C2CCCCC2)s1 (configuration not stated),-5.0,13.1,0.9,31.3
Cc1cc(N2CCN(c3ccccc3Cl)CC2)n2cc(-c3ccccc3)nc2n1,48.9,74.3*,-0.6,65.9
Cc1ccc(Nc2nc3ccccc3nc2-n2nc(C)cc2C)cc1,-5.8,-7.9,8.7*,6.5
SMILES,L major viab,WT yeast gro inh,RAM network inh,CHOP inhibitor
O=C(CSc1ccc(Cl)cc1)Nc1cccc(-c2nc3ncccc3o2)c1,7.1,18.6,0.9,72.9*
Cc1ccc2cc(CN(Cc3ccco3)S(=O)(=O)c3c(C)ccc4nsnc34)c(=O)[nH]c2c1,23.5,4.2,3.8,-3.0
CCOc1cc(CNn2cn[nH]c2=S)cc(Cl)c1OCc1ccccc1F,5.5,69.1*,4.6,40.5
COc1ccccc1NC(=O)Cn1cnc2sc(C(=O)NCc3ccco3)c(C)c2c1=O,-0.7,8.2,9.4*,6.7
Cc1cc(C)c(C)c(OCCOCCNCc2ccccc2)c1,77.0*,26.2,0.5,-6.3
CCOC(=O)c1ccc(NC(=O)c2ccc3c(c2)OCO3)cc1,-7.3,-8.6,1.6,26.3
COc1cc(/C=N/NC(=O)c2cccnc2)ccc1OCC(=O)Nc1ccc(C)cc1,54.5*,-12.2,2.1,17.9
Cc1cccc2sc(NC(=O)C3=NN(c4ccccc4)C(=O)CC3)nc12,-6.4,7.8,10.6*,11.0
Cc1ccc(C(=O)Nc2ccc(N3CCCC3)cc2)cc1,3.9,-15.8,1.6,27.8
O=C(Nc1ccon1)c1csc2ccccc12,-4.8,3.6,3.0,37.7
CCC(C)C(NC(N)=O)C(=O)Nc1ccc(OCc2ccccc2)cc1 (configuration not stated),nt,nt,nt,12.9
C=CCO/N=C(/CCC)C1=C(N)CC(C)(C)CC1=O,0.4,-3.8,2.2,36.7
CCCc1ccc(OCC(=O)Nc2cc(S(=O)(=O)CC)ccc2O)cc1,-15.2,1.1,4.8,18.3
C=C(C)CNC(=S)N=Nc1c(O)[nH]c2ccc([N+](=O)[O-])cc12,78.3*,5.4,1.5,57.5
O=C(COc1ccccc1C(=O)c1cnn(-c2ccccc2)c1)Nc1ccccc1,7.8,40.0,4.8,12.6
CCOC(=O)c1c(C)[nH]c(C(=O)OCC(=O)Nc2ccc(OCC)cc2)c1C,-4.1,12.6,3.7,19.5

# Screening results as filed in PubChem.
